In PubChem BioAssay (NCI) one finds growth data, which are given here for eight compounds.

What all share (assay): NCI-60 one-dose screen, 48 h (100 = growth as untreated, 0 = no growth, -100 = all killed)
Experiment [1] relates to HCT-15 colon. The following applies: 10 µM unless noted.
The subject of experiment [2] is HT29 colon. The following applies: 10 µM unless noted.
Experiment [3] deals with SNB-19 CNS. Particulars: 10 µM unless noted.
Experiment [4] relates to U251 CNS. The following applies: 10 µM unless noted.
Experiment [5] relates to PC-3 prostate. Particulars: 10 µM unless noted.
For experiment [6], the system named is SK-MEL-5 melanoma. The following applies: 10 µM unless noted.
The subject of experiment [7] is UACC-62 melanoma. The following applies: 10 µM unless noted.
Experiment [8] deals with LOX IMVI melanoma. The following applies: 10 µM unless noted.
Experiment [9] deals with SK-MEL-28 melanoma. Particulars: 10 µM unless noted.
Experiment [10] has as its system SK-MEL-2 melanoma. The following applies: 10 µM unless noted.
In experiment [11] the test system is EKVX NSCLC. Particulars: 10 µM unless noted.
Experiment [12] deals with SN12C renal. The following applies: 10 µM unless noted.
The subject of experiment [13] is UO-31 renal. Particulars: 10 µM unless noted.
The test system of experiment [14] is TK-10 renal. Particulars: 10 µM unless noted.
Experiment [15] deals with ACHN renal. Particulars: 10 µM unless noted.
The subject of experiment [16] is CAKI-1 renal. Particulars: 10 µM.
Experiment [17] has as its system A498 renal. The following applies: 10 µM unless noted.
For experiment [18], the system named is CCRF-CEM leukemia. Particulars: 10 µM unless noted.
The subject of experiment [19] is MOLT-4 leukemia. Particulars: 10 µM unless noted.
For experiment [20], the system named is SNB-75 CNS. The following applies: 10 µM unless noted.

The panel holds about 83,000 compounds, 20% with a hit somewhere; the sample as a whole holds those more often.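 The test compound was applied at a single concentration to cells in 96-well plates for 48 hours, and percent growth was recorded.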 Values without a mark were called inactive. The source made the active and inactive calls. How the source made its calls: active means growth percent below 10; inactive means the rest.

For `Oc1ccc(CSc2nnc(-c3ccccc3)o2)c2cccnc12`, the growth was 10.6% in experiment [1]; 88.8% in experiment [2]; 17% in [3]; 10.9% in [4]; 21.8% in [5]; 6.95% (active) in experiment [6]. For the same compound, the growth in experiment [7] was 5.32% (active); in experiment [8] it was 5.66% (active); in experiment [9], 21.7%; in experiment [10], 35.4%; in experiment [11], 33.1%; in experiment [12] it was 32.1%. Also, the growth in experiment [13] is 1.52% (active); in experiment [14], 28.6%; in experiment [15] it was 10.4%; in experiment [16] it was 16.6%; in [17], 70.7%; in experiment [18] it was 10%. In addition, the growth in experiment [19] is 14.4%.

Regarding `COc1cc2c3c(n(CCCNC4CCC4)c(=O)c2cc1OC)-c1cc2c(cc1C3=O)OCO2`, the growth in experiment [1] is -53% (active); in experiment [2] it was -64.1% (active); in experiment [20], -67% (active); in [3] it was -25.2% (active); in [4], -88.9% (active); in [7], 59.1%. For the same compound, the growth in experiment [8] was -72.8% (active); in experiment [9], 86.7%; in experiment [11], -38.4% (active); in experiment [12] it was -48.9% (active); in [13] it was -70.9% (active); in experiment [14] it was 98.8%. The growth was -89.7% (active) in experiment [15], -82.2% (active) in experiment [16], 74.4% in experiment [17] and -6.07% (active) in [18].

On to `Nc1nc(N)c2c(n1)NC(c1ccccc1)CC(c1ccc(Nc3nc(NCCO)nc(Nc4ccc(Cl)cc4)n3)cc1)=N2` (centres undefined), for which the growth was -58% (active) in experiment [1]; -87.6% (active) in [2]; -77.1% (active) in [3]; 11.9% in experiment [4]; 15.1% in experiment [5]; 55.6% in experiment [6]. For the same compound, the growth in experiment [7] is 96.7%; in experiment [8] it was -86.1% (active); in experiment [9], 109%; in experiment [10], 71.9%; in experiment [11], 92.6%; in experiment [12], 49.4%. Besides, the growth is 43.9% in [13]; 63.7% in experiment [14]; 70.2% in experiment [15]; 61% in experiment [16]; 71.3% in experiment [17]; -11.2% (active) in experiment [18]. In addition, the growth in [19] was 1.48% (active).

As to `CC(C)Sc1nc(NC2CC2)c(C#N)c(-c2ccccc2)n1`, the growth is 92.4% in experiment [1]; 91.1% in experiment [2]; 90% in experiment [3]; 85.1% in experiment [4]; 92.5% in experiment [5]; 100% in experiment [6]. For the same compound, the growth in experiment [7] is 87.6%; in experiment [8], 67.9%; in experiment [9], 98.7%; in [10] it was 124%; in [11], 101%; in experiment [12], 57.8%. Also, the growth was 48.5% in experiment [13]; 123% in experiment [14]; 29.1% in [15]; 68% in experiment [16]; 64.5% in [17]; 85.1% in experiment [18]. In experiment [19], the growth was 92.6%.

Turning to `O=C(CCCCCCN1CC(=O)N2[C@@H](c3ccccc3)c3[nH]c4ccccc4c3C[C@H]2C1=O)NO`, the growth is 91.4% in [1]; 41.9% in experiment [2]; 67.1% in experiment [3]; 51.7% in experiment [4]; 59.6% in experiment [5]; 41.7% in experiment [6]. For the same compound, the growth in [7] is 18.8%; in [8] it was 30.8%; in [9] it was 47%; in experiment [10], 68.4%; in [11] it was 84.3%; in experiment [12], 78.4%. Besides, the growth in experiment [13] was 57.1%; in experiment [14], 69.4%; in experiment [15], 87.3%; in experiment [16] it was 65.5%; in experiment [17], 87.1%; in experiment [18], 24.5%. Moreover, the growth in experiment [19] was 20.9%.

Take `COc1ccc(Oc2ccc(C3CC(c4cc(OC)c(OC)c(OC)c4)=NN3C(C)=O)cc2)cc1` (centres undefined): the growth in experiment [1] was 18.5%; in experiment [2] it was 31.7%; in experiment [3] it was 30.8%; in [4], 24.9%; in experiment [5] it was 18.3%; in experiment [6], 1.54% (active). In addition, the growth in experiment [7] is 28.9%; in experiment [8], 35.8%; in experiment [9], 43.3%; in experiment [10], 49%; in experiment [11], 25.4%; in [12], 22.3%. In addition, the growth is 10.1% in experiment [13]; 20% in [14]; 20.8% in experiment [15]; 36.1% in experiment [16]; 29.5% in [17]; 37.7% in [18]. For the same compound, the growth in experiment [19] was 14.2%.

On to `O=C(/C=C1\C=CN(CCCCO)c2ccccc21)n1ccc2ccccc21`, for which the growth is 107% in experiment [1]; 109% in [2]; 94.8% in experiment [3]; 102% in experiment [4]; 107% in [5]; 98.1% in experiment [6]. The growth is 87.6% in experiment [7]; 114% in experiment [8]; 108% in experiment [9]; 101% in [10]; 89.6% in [11]; 98.7% in experiment [12]. In addition, the growth in [13] was 74.3%; in experiment [14], 117%; in experiment [15], 93.7%; in [16], 85.7%; in experiment [17] it was 117%; in [18] it was 102%. Moreover, the growth in [19] was 102%.

As for `CCCC(=O)NC(c1cccnc1)c1cc(Cl)c2cccnc2c1O` (centres undefined), the growth in experiment [1] is 18.5%; in experiment [2] it was 35.5%; in [3], 19.4%; in experiment [4] it was 24.2%; in experiment [5], 41.1%; in experiment [6], 34.3%. In addition, the growth in experiment [7] was 23.8%; in experiment [8], 32.7%; in [9], 51.9%; in [10], 42.7%; in [11], 24%; in [12], 44.4%. The growth is 22.3% in experiment [13]; 47.6% in experiment [14]; 20.5% in experiment [15]; 34.6% in experiment [16]; 89.9% in [17]; 25% in [18]. The growth in [19] was 30.3%.
